Records with an inconclusive call do not appear. Values without a mark were called inactive. Calls of active or inactive are those of the source. The call rests on the fitted dose curve.
assay: qHTS assay to identify small molecule agonists of the NFkB signaling pathway - cell viability counter screen (AID 1159515); conditions: NFkB-bla ME-180 viability, CellTiter-Glo luminescence, 5 h; series mostly up to 61 µM; further: nearly all actives have a fitted effect of over 55% in size
Text: National Center for Advancing Translational Sciences [NCATS]
NIH Chemical Genomics Center [NCGC]
U.S. Environmental Protection Agency [EPA]
National Institutes of Environmental Health Sciences [NIEHS]
National Toxicology Program [NTP]
U.S. Food and Drug Administration [FDA]
Transcription factors and their stimulated target gene expression play pivotal roles across many cellular processes including responses to environmental stimuli. Proper regulation of associated pathways is critical to maintain cell health and function. Constitutive activation of transcription factor pathways has been implicated in tumors as it may block cellular functions such as apoptosis and lead to invasion and metastasis. One important transcription factor that stimulates gene expression in response to cytokines, UV radiation, and other stimuli is nuclear factor-kappa B (NFkB). To measure activation of the NFkB pathway, the CellSensor NFkB-bla ME-180 cell line (Life Technologies, Carlsbad, CA) that stably expresses beta-lactamase reporter gene under the regulation of a NF-kB response element was used. This assay allows measurement of the NFkB pathway activity induced by compounds in a ME-180 cell line. This system quantitates NF-kB activity using a FRET-based assay system where beta-lactamase expression disrupts FRET, allowing for fluorescent measurement of activity. This cell line has been used to screen the Tox21 10K compound library and to identify compounds that induce the NFkB pathway activity. The cytotoxicity of the Tox21 compound library against the NFkB-bla ME-180 cell line was tested in parallel by measuring cell viability using the CellTiter-Glo assay in the same wells.
Tox21 Assay Protocol Summary:
NFkB-bla ME-180 cells were dispensed at 2,000 cells/6 uL of assay medium per well into black wall/clear-bottom 1536-well plates using a Multidrop Combi (ThermoFisher Scientific, Waltham, MA) dispenser. After the assay plates were incubated at 37 C and 5% CO2 for an overnight, 23 nL of compounds dissolved in DMSO, positive controls or DMSO only was transferred to the assay plate by a Pintool station (Kalypsys, San Diego, CA). The assay plates were incubated at 37 C and 5% CO2 for 5 hr. One uL of LiveBLAzer B/G FRET substrate (Life Technologies) was added using a Flying Reagent Dispenser (Aurora Discovery, San Diego, CA) and the plates were incubated at room temperature for 1.5 hr. Fluorescence intensity (405 nm excitation, 460 nm and 530 nm emissions) was measured using an Envision plate reader (PerkinElmer, Shelton, CT). For cytotoxicity, 3 ul/well of CellTiter-Glo reagent was added into the assay plates using an FRD. After 30 min incubation at room temperature, the luminescence intensity was measured using a ViewLux plate reader (PerkinElmer).
On the % scale 0 is the no-effect control and ±100 the full control effect.

| Compound | outcome | activity, negative = cytotoxic |
| --- | --- | --- |
| CC(C)c1ccc2ncccc2c1 | inactive | – |
| CO/N=C(\C(=O)N[C@@H]1C(=O)N2C(C(=O)O)=C(CSc3nc(=O)c(O)nn3C)CS[C@H]12)c1csc(N)n1 | inactive | – |
| CN(C)C(=O)Oc1cccc([N+](C)(C)C)c1 | inactive | – |
| O=C(O)c1cn(C2CC2)c2cc(N3CCNCC3)c(F)cc2c1=O | inactive | – |
| O=C(CO)[C@@H](O)[C@H](O)[C@@H](O)CO | inactive | – |
| CNCCO | inactive | – |
| COc1ccnc(CS(=O)c2nc3cc(OC(F)F)ccc3[nH]2)c1OC (stereo not given) | inactive | – |
| CC[C@H]1OC(=O)[C@H](C)[C@@H](O[C@H]2C[C@@](C)(OC)[C@@H](O)[C@H](C)O2)[C@H](C)[C@@H](O[C@@H]2O[C@H](C)C[C@H](N(C)C)[C@H]2O)[C@](C)(OC)C[C@@H](C)C(=O)[C@H](C)[C@@H](O)[C@]1(C)O | inactive | – |
| CC(C#N)(CCC(=O)O)N=NC(C)(C#N)CCC(=O)O (stereo not given) | inactive | – |
| OCCCCCO | inactive | – |
| CC(C)NNC(=O)c1ccncc1 | inactive | – |
| CCC(C)(CN(C)C)OC(=O)c1ccccc1 (stereo not given) | inactive | – |
| C=CN1CCCCCC1=O | inactive | – |
| NC(=O)Cc1cccc2ccccc12 | inactive | – |
| CCCO[Si](OCCC)(OCCC)OCCC | inactive | – |
| CC(=O)Nc1ccc(OCC(O)CNC(C)C)cc1 (stereo not given) | inactive | – |
| CC(=O)N1C[C@H](O)C[C@H]1C(=O)O | inactive | – |
| N[C@H](C(=O)O)[C@@H](O)c1ccc(O)c(O)c1 | inactive | – |
| C1CCC2(CCCCO2)OC1 | inactive | – |
| CCCCCCCCCCCCSC | inactive | – |

| Compound | outcome | activity, negative = cytotoxic |
| --- | --- | --- |
| C[C@@H]1C[C@H]2[C@@H]3C[C@H](F)C4=CC(=O)C(Cl)=C[C@]4(C)[C@@]3(F)[C@@H](O)C[C@]2(C)[C@@]1(O)C(=O)CO | inactive | – |
| CC(CO)(CO)[N+](=O)[O-] | inactive | – |
| CCCC[N+](C)(CCCC)CCCC | inactive | – |
| CCN1CCOCC1 | inactive | – |
| CCCCOCCOC(=O)COc1cc(Cl)c(Cl)cc1Cl | inactive | – |
| CCCCCCCCCCCCCCC(=O)O | inactive | – |
| C[N+]1(CC2COC(c3ccccc3)(c3ccccc3)O2)CCCCC1 (stereo not given) | inactive | – |
| CCCCS(=O)(=O)N[C@@H](Cc1ccc(OCCCCC2CCNCC2)cc1)C(=O)O | inactive | – |
| O=C1NC(=O)C2CC=CCC12 (stereo not given) | inactive | – |
| CCOC(=O)c1ccccc1 | inactive | – |
| C[N+]1(C)[C@@H]2CC(OC(=O)[C@H](CO)c3ccccc3)C[C@H]1[C@@H]1O[C@@H]12 (stereo not given in full) | inactive | – |
| CCN[C@@H]1C[C@H](N)[C@@H](OC2OC(CN)=CCC2N)[C@H](O)[C@H]1O[C@H]1OC[C@](C)(O)[C@H](NC)[C@H]1O (stereo not given in full) | – | 6.29% [at 0.628 µM] |
| NS(=O)(=O)Cc1noc2ccccc12 | inactive | – |
| CC/C=C\CCOC(C)OCC (stereo not given) | inactive | – |
| CC1(C)[C@@H]2CC[C@@]1(C)[C@H](O)C2 | inactive | – |
| CCCc1nn(C)c2c(=O)[nH]c(-c3cc(S(=O)(=O)N4CCN(C)CC4)ccc3OCC)nc12 | inactive | – |
| CC1CCC(CO)CC1 (stereo not given) | inactive | – |
| C[N+]12CCC(CC1)C(OC(=O)C(O)(c1ccccc1)c1ccccc1)C2 (stereo not given) | inactive | – |
| CC1=NN(c2cccc(S(=O)(=O)O)c2)C(=O)C1 | inactive | – |
| C[C@H]1C[C@H]2[C@@H]3CCC4=CC(=O)C=C[C@]4(C)[C@H]3C(=O)C[C@]2(C)[C@@]1(O)C(=O)CO | inactive | – |

— PubChem BioAssay (Tox21)
